According to article PMC5540273 (PLoS ONE, 2017):

Experiments:
Settings in all cases: concentration: 1 μM, replicates: in singlicate; n = 1
CDK2 = test system: CDK2
CDK3 = test system: CDK3
CDK4-cyclinD1 = test system: CDK4-cyclinD1
CDK4-cyclinD3 = test system: CDK4-cyclinD3
CDK4 = test system: CDK4
CDK5 = test system: CDK5
CDK7 = test system: CDK7
CDK8 = test system: CDK8
CDK9 = test system: CDK9
CDKL1 = test system: CDKL1
CDKL2 = test system: CDKL2
CDKL3 = test system: CDKL3
CDKL5 = test system: CDKL5
CHEK1 = test system: CHEK1
CHEK2 = test system: CHEK2
CIT = test system: CIT
CLK1 = test system: CLK1
CLK2 = test system: CLK2
CLK3 = test system: CLK3
CLK4 = test system: CLK4
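Also: KINOMEscan kinase panel screen.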

SMILES | %Inh (CDK2) | %Inh (CDK3) | %Inh (CDK4-cyclinD1) | %Inh (CDK4-cyclinD3) | %Inh (CDK4) | %Inh (CDK5) | %Inh (CDK7) | %Inh (CDK8) | %Inh (CDK9) | %Inh (CDKL1) | %Inh (CDKL2) | %Inh (CDKL3) | %Inh (CDKL5) | %Inh (CHEK1) | %Inh (CHEK2) | %Inh (CIT) | %Inh (CLK1) | %Inh (CLK2) | %Inh (CLK3) | %Inh (CLK4)
Cl.Fc1ccccc1COc1ccc(Nc2ncnc3ccc(-c4nnc(C(F)(F)F)o4)cc23)cc1Cl [GW424170] | 0% | 0% | 0% | 0% | 26% | 0% | 0% | 29% | 0% | 3% | 0% | 0% | 0% | 5% | 7% | 11% | 31% | 0% | 4% | 13%
Fc1cccc(COc2ccc(Nc3ncnc4sc(-c5ccc[nH]5)cc34)cc2Cl)c1 [GW707818] | 0% | 10% | 0% | 11% | 17% | 0% | 0% | 31% | 14% | 6% | 14% | 0% | 0% | 7% | 21% | 27% | 29% | 8% | 0% | 100%
Nc1nc(-c2ccc3c(N)n[nH]c3c2)cc(N2CCC[C@@H](C(=O)Nc3ccccc3)C2)n1.O=C(O)C(F)(F)F.O=C(O)C(F)(F)F [GSK2288359] | 0% | 0% | 0% | 0% | 0% | 0% | 0% | 23% | 0% | 15% | 6% | 0% | 2% | 0% | 0% | 23% | 45% | 29% | 8% | 21%
COc1cc2c(Nc3cccc(NC(=O)c4ccccc4)c3)ncnc2cc1OCCCN1CCOCC1 [GSK223810] | 0% | 5% | 0% | 0% | 0% | 0% | 0% | 14% | 0% | 0% | 3% | 0% | 0% | 0% | 0% | 29% | 10% | 10% | 0% | 16%
Clc1cccc(-c2nc(Nc3ccncc3)c3ccccc3n2)c1 [GW873004] | 0% | 0% | 21% | 0% | 0% | 0% | 10% | 50% | 0% | 30% | 35% | 13% | 3% | 0% | 0% | 57% | 14% | 0% | 35% | 52%
Clc1cc(Nc2ncnc3cc[nH]c23)ccc1OCc1ccccn1 | 8% | 1% | 10% | 0% | 10% | 22% | 29% | 0% | 30% | 16% | 0% | 31% | 8% | 14% | 13% | 18% | 13% | 0% | 5% | 7%
COc1ccc(-c2oc3ncnc(N)c3c2-c2ccc(OC)cc2)cc1 [SB-589132] | 0% | 6% | 27% | 12% | 59% | 0% | 0% | 62% | 0% | 5% | 2% | 0% | 2% | 0% | 0% | 0% | 29% | 0% | 0% | 0%
c1ccc(-c2ccc3c(-c4ccnc(Nc5ccc6c(c5)OCCO6)n4)cnn3n2)cc1 [GW818941] | 0% | 3% | 0% | 0% | 34% | 0% | 0% | 11% | 0% | 0% | 16% | 0% | 0% | 0% | 0% | 6% | 52% | 42% | 0% | 58%
COc1ccc(Nc2nccc(N3CCC(NC(=O)c4cccc(NC(C)=O)c4)C3)n2)cc1 (centres unmarked) [GSK1379732] | 0% | 0% | 20% | 0% | 0% | 0% | 3% | 56% | 0% | 9% | 18% | 0% | 0% | 0% | 41% | 43% | 21% | 0% | 0% | 12%
Fc1cccc(COc2ccc(Nc3ncnc4nn5ccccc5c34)cc2Cl)c1 [GW689066] | 0% | 0% | 13% | 0% | 33% | 0% | 0% | 37% | 0% | 0% | 1% | 0% | 0% | 0% | 28% | 0% | 9% | 0% | 0% | 0%
